Source: PubChem BioAssay (The Scripps Research Institute Molecular Screening Center)
In the library only some 4.1% were active in any assay of this set; here they are far more common.
hgDAF-12 ag – agonists of H. glycines DAF-12 nuclear receptor; 370,000 tested, 1.8% active; AID 687014; activation, % at 6.8 µM; HEK293 GAL4-hgDAF12 UAS-luciferase reporter, agonist luminescence; normalized to butyrate control;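 active = activation above a cutoff set at the mean of all screened compounds plus 3 SD, cut at about 10% in these data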;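 note: 0% = DMSO wells and 100% = sodium butyrate wells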
hcDAF-12 act – activators of H. contortus DAF-12 nuclear receptor; 370,000 tested, 1.4% active; activation, % at 6.8 µM; HEK293 hcDAF-12 lit1-tk-luc reporter, luminescence; 0% DMSO, 100% Δ7-dafachronic acid;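 active = activation above the mean of all tested compounds plus 3 SD, cut at about 5.5% in these data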;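 note: 100% = response to 3 µM Δ7-dafachronic acid high control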
DAX1 inh-1 – blocks DAX1 repression of SF-1 activated StAR promoter. 370,000 tested, 1.1% active. AID 652010. HEK293T StAR-luciferase reporter, SF-1/DAX-1 repression relief. inhibition, % at 6.8 µM;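 active = inhibition above the mean over all tested compounds plus 3 SD, cut at about 3.6% in these data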;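 note: 0% = DAX-1 cells with DMSO and 100% = cells lacking DAX-1 with DMSO; higher inhibition means more luminescence from relief of DAX-1 repression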
ssDAF-12 act – activates DAF-12 receptor from parasite S. stercoralis | HEK293 ssDAF-12/GRIP1 lit1-tk-luc reporter, luminescence; % of 3 µM dafachronic acid response | activation, % at 6.8 µM | 370,000 tested, 1% active;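 active = activation above the mean over all tested compounds plus 3 SD, cut at about 0.9% in these data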;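 note: 0% = DMSO-only wells and 100% = 3 µM delta7-dafachronic acid wells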
DAX1 inh-2 – NR0B1 (DAX1) inhibition; P51843; HEK293 Gal4-DAX1 luciferase reporter, luminescence; inhibition, % at 6.75 µM; 340,000 tested, 0.99% active;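 active = inhibition above the mean over all tested compounds plus 3 SD, cut at about 4.2% in these data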;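 note: 0% = DAX1-transfected cells with DMSO and 100% = empty-vector control cells with DMSO; inhibition shows as a rise in luminescence from relieved DAX1 repression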
Target sequence (P51843 207-470 limits assumed): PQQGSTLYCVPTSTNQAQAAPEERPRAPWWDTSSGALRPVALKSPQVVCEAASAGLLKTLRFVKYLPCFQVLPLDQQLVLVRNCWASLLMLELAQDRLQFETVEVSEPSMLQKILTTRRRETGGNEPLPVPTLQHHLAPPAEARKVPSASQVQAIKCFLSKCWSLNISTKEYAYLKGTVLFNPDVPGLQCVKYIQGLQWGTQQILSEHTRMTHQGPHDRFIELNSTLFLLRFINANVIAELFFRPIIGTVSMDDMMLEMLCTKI
An asterisk follows results filed as active; nt = not tested or not shown.

SMILES | hgDAF-12 ag | hcDAF-12 act | DAX1 inh-1 | ssDAF-12 act | DAX1 inh-2
O=Cc1ccc([B-](F)(F)F)o1 | 2.7 | -0.4 | -1.2 | -0.8 | nt
CCN=C1NC(c2ccccc2C(F)(F)F)C(C(=O)OC)=C(C)N1C (centres undefined) | -1.0 | -0.6 | 0.1 | -1.4 | nt
CCOC(=O)CC[C@@]1(C(=O)OCC)C[C@@H](CC(=O)NCc2cccs2)C(=O)N2CCCC=C21 | -3.4 | -1.8 | -0.2 | -1.0 | nt
CN(C)c1ccc(/C=C/c2cccc[n+]2[O-])cc1 | 4.8 | 6.3* | 0.8 | -0.9 | nt
COc1ccc(C2N(c3ccc(F)cc3)C(=O)C3CCCN32)cc1 (centres undefined) | 4.3 | 0.1 | 1.3 | -1.1 | 5.2*
O=C(Nc1cccnc1)c1cc(-c2cc(Cl)ccc2O)n[nH]1 | 8.8 | 0.5 | 2.4 | -1.4 | 4.1
CC1=C(C(=O)OC(C)C)C(c2ccc(Cl)cc2)n2c(s/c(=C\c3ccc(OCC(=O)O)cc3)c2=O)=N1 (centres undefined) | 1.1 | -1.4 | -0.2 | -1.3 | -0.2
O=C(NCCc1ccc(F)cc1)c1ccc2c(c1)ncn2C1CCCCC1 | 1.1 | 1.7 | -0.2 | -0.9 | nt
COc1cc2cc(Oc3ccc4ccc(=O)oc4c3)c(=O)oc2cc1OC(C)=O | -1.8 | -2.5 | 0.6 | -1.5 | 9.8*
Cc1ccccc1CNC(=O)C1CCC(CNS(=O)(=O)c2cccc3cccnc23)CC1 (centres undefined) | 1.1 | -1.6 | -0.8 | -1.2 | nt
COc1cc(NC(=O)CC(C)C)ccc1NC(=O)c1ccco1 | 4.6 | 0.4 | 2.3 | -1.0 | 4.4*
CNCC(O)Cn1c2c(c3ccccc31)CCCC2 (centres undefined) | -0.1 | -1.7 | 0.5 | 6.8* | 0.9
C[C@H]1CNC(=O)c2c(C(=O)N(C)Cc3ccccc3)ncn21 | -1.4 | -0.3 | 0.5 | -1.0 | nt
Cc1ccc(-c2c(NC(=O)c3cccc(C)c3)nc3ncccn23)cc1 | 8.5 | -2.3 | -0.8 | -1.2 | nt
CC[C@@]1(C(=O)OC)N[C@H](CN(C)S(=O)(=O)c2ccc(C(F)(F)F)cc2)[C@@H]2C(=O)N(C)C(=O)[C@@H]21 | -3.1 | 0.8 | -0.2 | -0.9 | 0.6
Cc1c(NC(=O)COC(=O)c2cccn2C)c(=O)n(-c2ccccc2)n1C | 0.2 | 0.6 | 0.6 | -0.7 | 4.4*
COC1CCN(C(=O)c2cc(COc3cc(C)ccc3C)on2)CC1 | 1.9 | -1.7 | 0.0 | -0.8 | 1.3
CCCOc1ccc(C(=O)Nc2ccc3c(c2)OCCO3)cc1 | 12.6* | 5.7* | 2.2 | 0.7 | 0.4
Cc1cc(C(=O)CSc2nc(N)cc(N)n2)c(C)n1C1CC1 | 2.6 | 1.4 | -0.7 | -0.7 | 0.6
CC(C)Cc1cc(C(=O)Nc2ccc(F)cc2F)no1 | 12.3* | 0.5 | 3.9* | -0.6 | 1.1
O=C(NC(=S)NCc1nc2ccccc2[nH]1)c1ccccc1F | 8.2 | 6.3* | 2.4 | -0.4 | 2.0
CCC(C)c1ccc(NC(=O)NCc2cccnc2)cc1 (centres undefined) | -1.7 | 0.4 | -1.0 | -1.5 | 0.2
CC(C)CN1C(=O)[C@@]2(CC(=O)N(C)C2c2ccccc2)c2cc(-n3cc(CN(C)C)nn3)ccc21 (some centres undefined) | -1.6 | -0.4 | 0.3 | -1.4 | nt
CC[N+](CC)(CC)CC(=O)Nc1ccc(SC(F)F)cc1 | -2.1 | -0.7 | -0.4 | -1.4 | 1.8
CCCCNc1nc2cccnc2s1 | 4.7 | 0.1 | 0.4 | -0.9 | 6.3*
SMILES | hgDAF-12 ag | hcDAF-12 act | DAX1 inh-1 | ssDAF-12 act | DAX1 inh-2
O=C(Nc1ccc2c(c1)OCO2)Nc1ccc(F)cc1F | 10.8* | 0.3 | 2.8 | -0.5 | 2.4
Cc1cccnc1NC(=O)Nc1cccc(F)c1 | 10.9* | 4.0 | 2.3 | -0.1 | 1.7
CC(=Nc1ccccc1O)c1sc2ccccc2c1O | 12.7* | 4.5 | -0.2 | 0.0 | 2.3
O=C1CCC[C@@H]2Cc3nc4ccc(O)cc4cc3[C@@H]3CCN1[C@H]23 | -1.8 | 0.8 | 0.6 | -0.2 | 0.8
Cc1cc(C)n(-c2cc(N3CCN(S(=O)(=O)c4ccc(C)c(C)c4)CC3)ccc2[N+](=O)[O-])n1 | -1.0 | 1.5 | -0.5 | -1.1 | 5.4*
CCCc1cc(C(=O)Nc2ccc(CC)cc2)no1 | 10.9* | 4.7 | 2.0 | -0.3 | 3.1
COc1cccc(C(=O)N(CCN2CCOCC2)Cc2ccc(OC)c(OC)c2)c1 | 1.9 | 0.4 | -0.4 | -0.7 | nt
CCN(CC)S(=O)(=O)c1ccc(N2CCCC2)c(NC(=O)Cc2cc(OC)c(OC)c(OC)c2)c1 | 0.1 | -1.8 | -0.7 | -1.0 | 4.7*
CCOc1cc(S(=O)(=O)NCC2OCCc3ccccc32)c(OCC)cc1-n1cnnn1 (centres undefined) | -0.2 | -0.4 | -0.4 | -1.4 | 4.6*
CN=c1scc(C)n1/N=C/c1ccc2c(c1)OCO2 | 11.0* | 9.6* | 5.6* | 0.3 | -1.5
CCOC(=O)c1[nH]c2ccc(OC)cc2c1NC(=O)c1ccccc1C(=O)O | 4.7 | 2.3 | 1.0 | -0.4 | 4.3*
COC(=O)[C@]12C[C@H](CC(=O)N3CCC(c4ccccc4)CC3)C(=O)N(CCc3ccc(OC)c(OC)c3)C1=C[C@H](C(C)C)O[C@@H]2C1CC1 | -5.3 | 0.0 | -1.5 | -1.4 | nt
Cc1ccc(N2NC(C)(c3cccs3)NC2=S)cc1 (centres undefined) | -2.0 | 2.5 | -0.1 | -0.4 | 4.3*
O=C(CSc1nnc(-c2cccs2)n1Cc1ccco1)Nc1ccc(OCc2ccccc2)cc1 | 2.3 | -0.5 | -1.1 | -0.6 | nt
Cn1c2ccc(F)cc2c2nnc(SCCN3CCOCC3)nc21 | 2.2 | 5.5 | 0.6 | 1.1* | 1.6
O=C(NC1CCCCC1)C(CCc1ccccc1)N1CCOCC1 (centres undefined) | 12.0* | 0.0 | 0.9 | -0.4 | nt
Cc1c(C)c2c(OCC(=O)NCc3ccncc3)cc3c(c2oc1=O)CCC(C)(C)O3 | 1.0 | 0.4 | 0.1 | 0.1 | 5.9*
CCOC(=O)[C@]12CCCCC/C=C\1N(CCc1ccc(Cl)cc1)C(=O)[C@H]2CC(=O)NCCc1ccccc1OC | -5.9 | -3.2 | -3.2 | -1.5 | nt
COc1ccc(C(=O)c2c3ccc(OC)cc3[n+]([O-])n2Cc2ccc(C(N)=O)cc2)cc1 | 3.9 | 6.3* | 0.3 | 0.7 | 2.3
C=CCN1C[C@H](COC(=O)c2cccc(C)c2)Oc2cccc(F)c2S1(=O)=O | -2.8 | -0.9 | -1.6 | -0.7 | nt
CC(C)CCOCC(=O)Nc1cccc(C(=O)O)c1 | 12.0* | 3.5 | 3.3 | -0.5 | -1.7
CN=c1scc(C)n1/N=C/c1ccc(O)cc1 | 1.8 | 1.5 | 2.5 | 0.1 | 3.4
Cn1c(/N=C/c2ccc3c(c2)OCO3)nc2ccccc21 | 1.0 | 5.9* | -0.3 | -0.6 | 0.0
O=C(Nc1nccs1)C1(C(=O)C2CC2)CC(c2ccccn2)=NO1 (centres undefined) | 6.4 | 3.0 | 1.0 | 1.0* | nt
O=C(NC1CCCC1)c1cc(-c2ccccc2O)on1 | 9.8 | 2.4 | 2.1 | -0.6 | 2.9
CCSc1nnc(NC(=O)c2ccc3ccccc3n2)s1 | 4.4 | 6.3* | 0.6 | 1.0* | 1.3
COc1ccccc1OCC(=O)Nc1ccc2c(c1)OCO2 | 2.5 | -0.8 | 1.2 | -0.9 | -0.7
COc1cccc(NC(=O)CSc2ccccn2)c1 | 12.6* | 4.5 | 1.0 | 0.2 | 2.7
Cc1ccc(/C=N/Nc2nc(Cl)c(Cl)cc2Cl)s1 | 5.0 | 5.4 | 0.8 | 0.9* | 4.3*
Cc1cc(C(=O)CSc2nnc(-c3ccncc3)n2-c2ccccc2)c(C)n1C | -1.5 | -2.2 | -1.7 | -1.3 | 7.4*
